Compounds with a hit are over-represented: about 1.2% of the library has one in this group of screens.
NPR2 activator – GC-B (human) receptor activation. activation, % at 10 µM. P20594. HEK293-GC-B cells, CNP EC30, cGMP TR-FRET; 0% at EC30 CNP, 100% saturating CNP. AID 1920062. hit rate 0.11% among 370,000;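 active means activation at 10 µM reaching about 35% in either raw or pattern-adjusted values, limit read from the data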
MsrA act – bovine methionine sulfoxide reductase A activation; purified bovine MsrA, absorbance read-out; activation, % at 10.6 µM; hit rate 0.3% among 360,000; AID 602163; in the data active means activation above about 7.5%
NPR1 activator – GC-A (human) enzyme activation | P16066 | HEK293 GC-A cells, cGMP TR-FRET, EC30 ANP; 0% at EC30 ANP, 100% saturating ANP | activation, % at 10 µM | hit rate 0.14% among 370,000; in the data active means activation above about 40%
MsrA inh – bovine MsrA inhibition | purified bovine MsrA, absorbance read-out | inhibition, % at 15.5 µM | hit rate 0.75% among 360,000 | AID 651718
MsrA conf – bovine MsrA inhibition, confirmed. purified bovine MsrA, absorbance read-out. hit rate 41% among 2,300. shares compounds with MsrA inh. AID 651822. inhibition, % at 15.5 µM;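 further: coupled to thioredoxin reductase with NADPH and selenocystamine and DMSO as substrate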
Hits are given with their value; – = inactive; · = not tested or not shown. Unless noted, no stated cut-off is given here; in the data, active means inhibition above about 4.5%; inactive means the rest.

SMILES	NPR2 activator	MsrA act	NPR1 activator	MsrA inh	MsrA conf
CC(C)(C)C(=O)N1CCC[C@]2(CC[C@H](CCC#N)O2)C1	–	·	–	·	·
O=C(/C=C/c1cccs1)Nc1cccc(NC(=O)/C=C/c2cccs2)n1	–	–	–	7.4	6.0
CCN(CC)c1ccc(/C=N/NC(=O)CNC(=O)C2COc3ccccc3O2)c(O)c1 (configuration not stated)	–	–	–	5.2	–
COC[C@@H](O)[C@H]1OCc2cccc(OC)c2[C@@H]1/C=C/c1ccccc1	–	·	–	·	·
CNc1ncc(C(=O)c2ccc(F)cc2)s1	–	–	–	4.7	–
COc1ccc(-n2nc([N+](=O)[O-])c(=NCCCN3CCCC3=O)n2O)cc1	–	–	–	4.8	–
CCn1c(SCC(=O)N2CCCCC2C)nnc1-c1ccco1 (configuration not stated)	–	–	–	–	·
O=S(=O)(N/N=C\c1ccc(-c2ccccc2Cl)o1)c1ccccc1	–	–	–	4.9	–
CCCNC(=O)C1(C)CCCN(Cc2noc(-c3c(C)noc3C)n2)C1 (configuration not stated)	–	–	–	–	·
CC1(C)OC(=O)C(=NNc2ccccc2)C(=O)O1	–	–	–	–	·
Cc1ccc(S(=O)(=O)N(CC(=O)NC2CCC(C)CC2)c2cc(C)cc(C)c2)cc1 (configuration not stated)	–	·	–	·	·
COCCNC(=O)/C(C#N)=C/c1ccc(SC)cc1	–	–	–	4.7	–
O=c1cc(N2CCN(c3cccc(Cl)c3Cl)CC2)[nH]c(=O)n1C1CCCCC1	–	·	–	·	·
CCCCN(C)C(=O)CSc1nnc(-c2cc(OC)c(OC)c(OC)c2)o1	–	·	–	·	·
CCC1S/C(=N/N=C/c2cccs2)NC1=O (configuration not stated)	–	–	–	6.2	5.5
COc1ccc(-c2cc(C(=O)NN=Cc3ccccc3F)[nH]n2)cc1	–	·	–	·	·
C(=C\c1nc2ccccc2[nH]1)/c1ccccc1	–	–	–	4.7	–
COc1cc(/C=C/C2=NNC(=O)CC2)cc(OC)c1OC	–	–	–	8.2	–
CNc1cncc(-c2cccc(NS(C)(=O)=O)c2)n1	–	–	–	5.8	–
CCN(CC)CCOC(=O)c1ccc(NC(=O)/C=C/c2cccs2)cc1	–	–	–	5.5	–
C[C@H]1[C@H](N(C)C)CC[C@@]23CCCN2C(=O)CCC[C@@H]13	–	·	–	·	·
Cc1ccc(Nc2c(-c3ccco3)nc3ccccn23)cc1	–	–	–	–	·
O=C(N/C(=C/c1ccc(Cl)cc1)c1nc2ccccc2[nH]1)c1ccco1	–	–	–	–	·
COc1ccc(/C=N\Nc2ncc(F)c(N3CCOCC3)n2)cc1OC	–	–	–	4.7	–
COc1cc(/C=C/C(=O)Nc2ccc(S(=O)(=O)Nc3ncccn3)cc2)ccc1OCC#N	–	–	–	4.9	–
SMILES	NPR2 activator	MsrA act	NPR1 activator	MsrA inh	MsrA conf
Cn1c(=O)[nH]c(Nc2ccccc2)c([N+](=O)[O-])c1=O	–	–	–	6.4	–
Cc1ccccc1NC1=C/C(=N\S(=O)(=O)c2cccs2)c2ccccc2C1=O	–	–	–	16	29
CCN(CC)S(=O)(=O)c1ccc(N/N=C(\C)c2ccc3c(c2)OCO3)c([N+](=O)[O-])c1	–	–	–	–	·
COCCn1c(SCC(=O)Nc2ccc3c(c2)OCCO3)nc2c(c1=O)SC(C)C2 (configuration not stated)	–	–	–	5.2	–
O=c1cc(CSc2ccccc2)[nH]c2ccccc12	–	–	–	–	·
COCCNC(=S)N/N=C/c1ccc([N+](=O)[O-])cc1	–	–	–	–	·
O=C(N/N=C\c1ccc[nH]1)c1cncc(Br)c1	–	–	–	5.1	4.6
O=S(=O)(O)Sc1ccccc1	–	–	–	8.5	–
COc1cc(-c2nnc(SCC(=O)NN=Cc3c[nH]c4ccccc34)n2-c2ccccc2)cc(OC)c1OC	–	·	–	·	·
COC(=O)COc1ccc(/C=C2/NC(=O)N(CC(=O)OC)C2=O)cc1	–	–	–	5.5	5.4
S=c1[nH]nc(C2CCCCC2)n1/N=C/c1ccc(Cl)cc1	–	–	–	–	·
O=C(Nc1nnc(/C=C/c2ccccc2)s1)c1ccco1	–	–	–	5.8	–
COc1ccc(CN2C(=O)[C@]3(NCCc4c3[nH]c3ccc(OC)cc43)c3cc(Br)ccc32)cc1	–	·	–	·	·
Cc1ccc(C(=O)OC(C)C(=O)Nc2ccc(S(N)(=O)=O)cc2)cc1S(=O)(=O)N1CCOCC1 (configuration not stated)	–	–	–	–	·
CCCCCCCCN1C(=O)[C@@H](CC(=O)N2CCCC2)C[C@@]2(C(=O)OC)C1=C[C@H](C(C)(C)C)O[C@@H]2C	–	·	–	–	·
CCOc1ccc(N2CC(C(=O)NCCN3C(=O)S/C(=C/c4cccnc4)C3=O)CC2=O)cc1 (configuration not stated)	–	–	–	5.0	–
CCN(CC)c1ccc(/C=N/NC(=O)CC(C)C)cc1	–	–	–	5.6	–
COCCn1c(SCC(=O)Nc2cc(C)on2)nc2c(c1=O)SC(C)C2 (configuration not stated)	–	–	–	–	·
COc1ccc(S[C@]2(C(=O)N3CCCC3)CC(=O)N[C@@H]2c2ccc(OC)cc2)cc1	–	·	–	·	·
COc1cc(/C=C2/C(=O)N(c3ccc([N+](=O)[O-])cc3)N=C2N2CCOCC2)ccc1O	–	–	–	4.7	4.6
COC(=O)[C@H](C)N(CCc1cn(Cc2ccccc2)nn1)S(=O)(=O)c1ccccc1Br	–	·	–	·	·
O=C(CSc1nc2ccccc2o1)NN=C/C=C/c1ccccc1	–	·	–	·	·
C=CCNc1nc(NCCNC(C)=O)c2sc(-c3ccccc3)cc2n1	–	–	–	4.7	–
Fc1ccccc1-c1n[nH]c(=S)n1/N=C/c1c[nH]c2ccccc12	–	–	–	11	7.3
CCNC(=S)N/N=C/c1cccc(/C=N/NC(=S)NCC)c1	–	–	–	–	·
SMILES	NPR2 activator	MsrA act	NPR1 activator	MsrA inh	MsrA conf
CC1OC(Oc2ccc3ccc(=O)oc3c2-c2c(O)ccc3cc(Oc4ccc5ccc(=O)oc5c4)c(=O)oc23)C(O)C(O)C1O (configuration not stated)	–	–	–	4.8	–
CC(C)NC(=S)N/N=C/c1ccc(N2CCOCC2)cc1	–	–	–	7.0	5.4
CC1CCN(N=Nc2nc3c([nH]2)c(=O)n(C)c(=O)n3C)CC1	–	–	–	7.8	5.5
Cc1ccc(C)c(/C(O)=C2\C(=O)C(=O)N(CCCN3CCOCC3)C2c2cccnc2)c1 (configuration not stated)	–	–	–	15.9	–
CCN(CC)c1ccc(/C=N/NS(=O)(=O)c2ccc(CNC(C)=O)cc2)cc1	–	–	–	6.2	–
CC1(C)CC(=O)C2=C(C1)Nc1ccccc1NC2c1ccc2c(c1)OCO2 (configuration not stated)	–	–	–	6.6	–
COc1cc(/C=N/NC(=O)[C@H](Cc2c[nH]c3ccccc23)NC(=O)OCC(C)C)cc([N+](=O)[O-])c1O	–	–	–	6.4	–
N#CC(c1ccc(O)cc1)N1CCN(C(C#N)c2ccc(O)cc2)CC1 (configuration not stated)	–	–	–	5.0	–
Cc1ncc(CO)c(CO)c1O	–	–	–	–	·
